# From PubChem BioAssay (NCATS)
# Results filed as inconclusive are left out. The source made the active and inactive calls. Unless noted, the call rests on the fitted dose curve; in most records, active means well fitted curve in the direction sought with a large enough effect; inconclusive means small, poorly fitted or top-dose-only effect, or another doubt; inactive means no such curve, though single readings can be large; an effect the other way counts as inactive or inconclusive.
# Tests used:
# [1] = target: Lysosomal acid glucosylceramidase (Homo sapiens) (UniProt P04062); assay: Glucocerebrosidase-p2 (AID 348; in the data active means potency below about 10 µM; further: potency means the concentration at half of the fitted maximal effect); details: purified GBA, blue fluorogenic substrate, 40 min
# Sequence of Lysosomal acid glucosylceramidase (Homo sapiens) (P04062 whole entry, looked up): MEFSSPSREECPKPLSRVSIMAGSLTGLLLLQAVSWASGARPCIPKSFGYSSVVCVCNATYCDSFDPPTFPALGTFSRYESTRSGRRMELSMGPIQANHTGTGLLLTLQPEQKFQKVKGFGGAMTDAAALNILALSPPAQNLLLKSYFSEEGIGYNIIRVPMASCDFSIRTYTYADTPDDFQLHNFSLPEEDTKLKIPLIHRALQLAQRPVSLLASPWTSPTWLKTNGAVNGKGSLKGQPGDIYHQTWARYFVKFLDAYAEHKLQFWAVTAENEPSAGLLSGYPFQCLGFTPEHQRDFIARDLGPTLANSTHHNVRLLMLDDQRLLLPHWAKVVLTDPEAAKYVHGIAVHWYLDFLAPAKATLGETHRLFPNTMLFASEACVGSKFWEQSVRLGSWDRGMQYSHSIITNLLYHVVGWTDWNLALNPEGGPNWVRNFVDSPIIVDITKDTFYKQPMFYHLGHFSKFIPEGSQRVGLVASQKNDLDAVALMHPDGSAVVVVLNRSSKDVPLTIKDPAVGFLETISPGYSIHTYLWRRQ
# Method in brief: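 Compounds titrated from 0.6 nM upwards against 0.2 nM enzyme in pH 5.9 citric acid/KH2PO4, taurocholate, tween-20; blue fluorogenic substrate 80 uM, 40 min room temperature, stopped and read Ex 365/Em 440 for AC50.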
# [2] = AP1 Signaling Pathway (AID 357; active means well fitted curve in either direction with a large enough effect, not every such curve was filed as active;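 further: ME-180 reporter cells stimulated with EGF at its EC50 level; on the % scale 0 is the no-effect control and ±100 the full control effect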); details: ME-180 AP-1-bla reporter, EGF-induced, beta-lactamase ratio, 5 h; at 7.69 µM (top of the series) unless noted
# Method in brief: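 Read-out was the 460nm/530nm emission ratio (excitation 405nm) after CCF4 loading for 2.5 hours at room temperature. Cells carried an AP-1-driven beta-lactamase reporter, were stimulated with EC50 EGF plus compound for 5 hours, and AC50 values came from titrations.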
# [3] = target: Cytochrome P450 1A2 (Homo sapiens) (UniProt P05177); assay: p450-cyp1a2 (AID 410; calls by dose curve; further: potency means the concentration at half of the fitted maximal effect;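 on activity change, negative = inhibition: -100% = full effect of reference inhibitor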); details: recombinant CYP1A2, luciferin-ME demethylation, luminescence; series mostly up to 57 µM
# Sequence of Cytochrome P450 1A2 (Homo sapiens) (P05177 whole entry, looked up): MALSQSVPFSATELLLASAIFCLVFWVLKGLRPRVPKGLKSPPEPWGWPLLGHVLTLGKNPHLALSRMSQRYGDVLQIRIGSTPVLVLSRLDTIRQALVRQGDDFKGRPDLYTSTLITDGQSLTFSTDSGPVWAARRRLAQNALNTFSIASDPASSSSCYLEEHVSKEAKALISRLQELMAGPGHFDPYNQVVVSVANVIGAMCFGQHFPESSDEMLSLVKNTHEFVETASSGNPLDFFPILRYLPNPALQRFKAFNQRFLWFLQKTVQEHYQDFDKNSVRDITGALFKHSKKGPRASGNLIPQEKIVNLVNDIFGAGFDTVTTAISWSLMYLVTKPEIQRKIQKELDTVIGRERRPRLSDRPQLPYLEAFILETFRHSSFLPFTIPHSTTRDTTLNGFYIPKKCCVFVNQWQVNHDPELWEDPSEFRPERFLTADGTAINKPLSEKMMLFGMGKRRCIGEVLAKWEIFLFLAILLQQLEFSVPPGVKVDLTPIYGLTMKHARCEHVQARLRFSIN
# Method in brief: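 Inhibition was calculated relative to 57 uM furafylline (full inhibition). The reaction used human CYP1A2 at 20nM with Luciferin-ME at its Km, 100uM, driven by an NADPH-regenerating system for 60 min at room temperature.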
# [4] = NFAT Signaling Pathway (AID 444; active means well fitted curve in either direction with a large enough effect, not every such curve was filed as active;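 further: carbachol stimulus at about its EC50 of 1 µM final; on the % scale 0 is the no-effect control and ±100 the full control effect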); details: Jurkat NFAT-bla M1, carbachol, beta-lactamase ratio, 5 h
# Method in brief: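 Read-out: CCF4 FRET ratio (460 nm/530 nm) after 1 h RT dye loading, used for %activity and AC50 from titration series. Cells: Jurkat NFAT-β-lactamase/M1 line, treated with compound plus 1 uM carbachol for 5 h, 37 °C.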
# [5] = Stat Signaling Pathway (AID 446; active means well fitted curve in either direction with a large enough effect, not every such curve was filed as active;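 further: ME-180 cervical cancer cells given 40 pM IL-6 alongside compound; SIE-controlled beta-lactamase reporter measured as 460/530 nm FRET emission ratio; on the % scale 0 is the no-effect control and ±100 the full control effect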); details: ME-180 (cervical carcinoma) SIE beta-lactamase reporter, IL-6 stimulated, 5 h; at 7.69 µM (top of the series) unless noted
# Method in brief: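 IL-6/STAT signaling read in ME-180 cells via an SIE beta-lactamase reporter. Stimulus was 40 pM IL-6 (its AC50) for 5 hrs, so both activation and inhibition register.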
# [6] = target: Glucocorticoid receptor (Homo sapiens) (UniProt P04150); assay: GR-EFC Redistribution (AID 451; calls by dose curve; further: potency means the concentration at half of the fitted maximal effect); details: CHO-K1 GR-EFC translocation, beta-gal luminescence, 2 h
# Sequence of Glucocorticoid receptor (Homo sapiens) (P04150 whole entry, looked up, the tested form may be a part): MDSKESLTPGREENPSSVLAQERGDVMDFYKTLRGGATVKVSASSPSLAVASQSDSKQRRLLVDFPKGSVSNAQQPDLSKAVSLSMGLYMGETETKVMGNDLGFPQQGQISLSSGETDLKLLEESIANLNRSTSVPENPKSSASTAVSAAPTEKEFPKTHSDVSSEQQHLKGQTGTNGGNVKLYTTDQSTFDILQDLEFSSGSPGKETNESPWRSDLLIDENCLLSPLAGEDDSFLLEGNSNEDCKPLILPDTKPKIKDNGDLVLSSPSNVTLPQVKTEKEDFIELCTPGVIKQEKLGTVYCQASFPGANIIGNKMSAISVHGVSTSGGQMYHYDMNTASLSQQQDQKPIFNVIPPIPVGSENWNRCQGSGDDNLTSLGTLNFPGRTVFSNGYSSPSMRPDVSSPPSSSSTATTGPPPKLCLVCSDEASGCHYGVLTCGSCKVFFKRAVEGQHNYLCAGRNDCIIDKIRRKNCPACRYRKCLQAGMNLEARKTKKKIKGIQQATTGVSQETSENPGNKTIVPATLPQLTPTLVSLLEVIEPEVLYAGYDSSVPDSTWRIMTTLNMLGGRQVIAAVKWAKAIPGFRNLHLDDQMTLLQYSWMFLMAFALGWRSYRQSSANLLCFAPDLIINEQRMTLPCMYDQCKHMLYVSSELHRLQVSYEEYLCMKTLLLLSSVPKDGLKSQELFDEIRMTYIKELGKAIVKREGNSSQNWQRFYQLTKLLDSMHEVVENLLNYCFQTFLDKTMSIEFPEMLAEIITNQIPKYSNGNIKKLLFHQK
# Method in brief: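 Translocation of GR-ED fusion to nuclear EA restores b-gal, read by luminescence after 1 h room-temperature detection. Engineered CHO-K1 biosensor cells, 1,000/well, exposed 2 h at 37 C to titrations up to 46 uM final.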
# [7] = target: Mitogen-activated protein kinase 10 (Mus musculus) (UniProt Q61831); assay: JNK3 AlphaScreen Assay (AID 530; active means well fitted curve in either direction with a large enough effect, not every such curve was filed as active;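 further: kinase came from lysate of stimulated human HepG2 cells; signal reports phosphorylation of biotinylated GST-cJun 1-79 at Ser73 with 10 µM ATP; on the % scale 0 is the no-effect control and ±100 the full control effect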); details: JNK3 lysate, c-Jun phosphorylation; series mostly up to 57.1 µM
# Method in brief: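 Room-temperature AlphaScreen kinase assay; pre-activated HepG2 lysate as JNK3 source, biotin-GST-cJun(1-79) substrate, 10 uM ATP, compound 15 min preincubation.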
# [8] = target: Cytochrome P450 3A4 (Homo sapiens) (UniProt P08684); assay: qHTS Assay for Activators of Cytochrome P450 3A4 (AID 885); details: recombinant CYP3A4, Luciferin-PPXE luminescence, 60 min; series mostly up to 57.1 µM; further: nearly all actives have a fitted effect of over 65% in size
# Method in brief: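 Quantitative HTS format: compounds preincubated with 20nM human CYP3A4 and Luciferin-PPXE substrate at KM, reaction started by NADPH regeneration, stopped after 60 min, luciferase luminescence read 20 min later.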
# [9] = qHTS Assay for Lipid Storage Modulators (AID 1519; calls by dose curve); details: Drosophila S3 cells, BODIPY lipid droplet/cell ratio, laser cytometry, cells loaded with oleic acid
# Method in brief: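 Cells seeded at 5,000 per well were treated with compounds over a concentration series and loaded with oleic acid (400 uM, as added). Lipid droplet fluorescence (488 nm excitation, 500-530 nm channel) was read by laser-scanning cytometry and normalized to 20 uM Triacsin C.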
# [10] = Primary qHTS for small molecule stabilizers of the endoplasmic reticulum resident proteome: Secreted ER Calcium Modulated Protein (SERCaMP) assay (AID 1508630); details: SH-SY5Y GLuc-SERCaMP (Gaussia luciferase released on ER calcium loss) secretion, thapsigargin, luminescence; series mostly up to 38.4 µM; further: on the % scale 0 is the no-effect control and ±100 the full control effect
# Method in brief: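 GLuc-SERCaMP-expressing SH-SY5Y cells, pretreated 16 h with compound, are challenged with thapsigargin to empty ER calcium stores; after 4 h, coelenterazine is added directly to the medium and luminescence is imaged.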
# [11] = target: Rap guanine nucleotide exchange factor 3 (Homo sapiens) (UniProt O95398); assay: Confirmatory qHTS for agonist of cAMP-regulated guanine nucleotide exchange factor 3 (EPAC1) (AID 1645881); details: EPAC1 Rap1B BODIPY-GDP exchange fluorescence, 100% = cAMP control response; series mostly up to 154 µM;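 further: EPAC1 catalysed release of BODIPY-GDP from Rap1B seen as fluorescence loss; nearly all actives have a fitted effect of over 75% in size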
# Sequence of Rap guanine nucleotide exchange factor 3 (Homo sapiens) (O95398 whole entry, looked up): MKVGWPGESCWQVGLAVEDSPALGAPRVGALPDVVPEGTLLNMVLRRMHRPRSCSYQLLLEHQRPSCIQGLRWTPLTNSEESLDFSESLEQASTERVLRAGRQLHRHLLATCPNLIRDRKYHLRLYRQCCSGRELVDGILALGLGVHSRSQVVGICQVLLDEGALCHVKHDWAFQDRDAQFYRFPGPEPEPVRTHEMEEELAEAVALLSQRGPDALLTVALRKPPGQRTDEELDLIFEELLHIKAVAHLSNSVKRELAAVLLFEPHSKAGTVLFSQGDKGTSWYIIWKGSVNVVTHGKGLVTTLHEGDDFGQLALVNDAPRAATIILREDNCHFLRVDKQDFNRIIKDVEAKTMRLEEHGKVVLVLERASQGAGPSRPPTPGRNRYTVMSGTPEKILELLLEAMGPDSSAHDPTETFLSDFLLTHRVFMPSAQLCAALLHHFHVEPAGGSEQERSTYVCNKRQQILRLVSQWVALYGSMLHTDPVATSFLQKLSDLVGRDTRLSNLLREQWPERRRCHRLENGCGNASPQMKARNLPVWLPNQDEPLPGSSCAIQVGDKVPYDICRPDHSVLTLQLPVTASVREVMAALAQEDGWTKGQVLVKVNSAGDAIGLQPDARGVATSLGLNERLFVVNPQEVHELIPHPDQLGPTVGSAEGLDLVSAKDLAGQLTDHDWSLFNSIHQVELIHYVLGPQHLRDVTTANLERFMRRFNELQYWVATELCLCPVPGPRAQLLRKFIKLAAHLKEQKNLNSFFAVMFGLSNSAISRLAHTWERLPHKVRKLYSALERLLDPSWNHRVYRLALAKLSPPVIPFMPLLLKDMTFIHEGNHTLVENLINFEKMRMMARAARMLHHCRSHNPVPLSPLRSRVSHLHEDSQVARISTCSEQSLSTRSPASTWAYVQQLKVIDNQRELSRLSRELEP
# [12] = target: Rap guanine nucleotide exchange factor 4 (Homo sapiens) (UniProt Q8WZA2); assay: Confirmatory qHTS for agonist of cAMP-regulated guanine nucleotide exchange factor 4 (EPAC2) (AID 1645884); details: EPAC2 GEF activity, Rap1B-BODIPY-GDP fluorescence, percent relative to cAMP agonist control; series mostly up to 154 µM;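 further: nucleotide exchange releases bodipy-GDP from Rap1 and this lowers its fluorescence; on the % scale 0 is the no-effect control and ±100 the full control effect; nearly all actives have a fitted effect of over 65% in size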
# Sequence of Rap guanine nucleotide exchange factor 4 (Homo sapiens) (Q8WZA2 whole entry, looked up): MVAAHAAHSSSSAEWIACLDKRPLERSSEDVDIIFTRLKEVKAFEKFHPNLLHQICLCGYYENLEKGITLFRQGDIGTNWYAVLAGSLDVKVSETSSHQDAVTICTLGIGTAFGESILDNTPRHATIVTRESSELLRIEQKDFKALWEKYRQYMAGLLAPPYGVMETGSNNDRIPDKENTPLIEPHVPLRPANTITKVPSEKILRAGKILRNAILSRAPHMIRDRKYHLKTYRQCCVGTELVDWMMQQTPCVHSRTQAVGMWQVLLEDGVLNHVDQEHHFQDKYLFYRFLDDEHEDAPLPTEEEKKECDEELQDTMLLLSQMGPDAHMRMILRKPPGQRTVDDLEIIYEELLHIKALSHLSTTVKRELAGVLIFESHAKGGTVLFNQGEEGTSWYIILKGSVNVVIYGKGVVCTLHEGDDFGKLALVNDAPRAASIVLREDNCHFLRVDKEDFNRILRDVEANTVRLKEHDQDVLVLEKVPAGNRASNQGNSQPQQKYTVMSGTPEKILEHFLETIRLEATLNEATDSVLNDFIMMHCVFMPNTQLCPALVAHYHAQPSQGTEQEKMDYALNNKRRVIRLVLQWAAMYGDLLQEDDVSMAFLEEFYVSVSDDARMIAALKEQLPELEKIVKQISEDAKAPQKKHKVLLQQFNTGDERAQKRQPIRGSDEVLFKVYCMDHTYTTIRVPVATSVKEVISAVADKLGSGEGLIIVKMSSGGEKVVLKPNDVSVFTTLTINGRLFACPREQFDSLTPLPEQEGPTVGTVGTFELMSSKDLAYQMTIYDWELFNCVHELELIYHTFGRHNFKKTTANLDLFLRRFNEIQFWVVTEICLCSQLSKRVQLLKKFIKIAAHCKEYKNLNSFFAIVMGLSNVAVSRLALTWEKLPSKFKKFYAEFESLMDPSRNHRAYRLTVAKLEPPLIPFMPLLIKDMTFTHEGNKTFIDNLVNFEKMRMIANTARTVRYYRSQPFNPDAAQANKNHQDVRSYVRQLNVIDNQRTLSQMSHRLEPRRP
# [13] = target: Rap guanine nucleotide exchange factor 4 (Homo sapiens) (UniProt Q8WZA2); assay: Confirmatory qHTS for antagonist of cAMP-regulated guanine nucleotide exchange factor 4 (EPAC2) (AID 1645885); details: EPAC2 Rap1B-BODIPY-GDP exchange fluorescence, biochemical; series mostly up to 114 µM; further: nearly all actives have a fitted effect of over 25% in size; further: potency means the concentration at half of the fitted maximal effect
# [14] = target: Glucocorticoid receptor (Homo sapiens) (UniProt P04150); assay: GR-GFP Redistribution (AID 450;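 active means compounds whose dose series gives a full or clear partial fitted curve of increased nuclear translocation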; further: potency means the concentration at half of the fitted maximal effect); details: U2OS GR-GFP nuclear translocation, laser cytometry, 2 h
# [15] = target: 3',5'-cyclic-AMP phosphodiesterase 4B (Homo sapiens) (UniProt Q07343); assay: qHTS Assay for Inhibitors of PDE-IV (AID 607; active means well fitted activation curve with a large enough effect in the main read-out, with a control signal flat, not every such curve was filed as active; further: % of control where 0% means no effect); details: HEK293 ACTOne CNG channel cells, membrane potential fluorescence; series mostly up to 22.9 µM
# Sequence of 3',5'-cyclic-AMP phosphodiesterase 4B (Homo sapiens) (Q07343 whole entry, looked up): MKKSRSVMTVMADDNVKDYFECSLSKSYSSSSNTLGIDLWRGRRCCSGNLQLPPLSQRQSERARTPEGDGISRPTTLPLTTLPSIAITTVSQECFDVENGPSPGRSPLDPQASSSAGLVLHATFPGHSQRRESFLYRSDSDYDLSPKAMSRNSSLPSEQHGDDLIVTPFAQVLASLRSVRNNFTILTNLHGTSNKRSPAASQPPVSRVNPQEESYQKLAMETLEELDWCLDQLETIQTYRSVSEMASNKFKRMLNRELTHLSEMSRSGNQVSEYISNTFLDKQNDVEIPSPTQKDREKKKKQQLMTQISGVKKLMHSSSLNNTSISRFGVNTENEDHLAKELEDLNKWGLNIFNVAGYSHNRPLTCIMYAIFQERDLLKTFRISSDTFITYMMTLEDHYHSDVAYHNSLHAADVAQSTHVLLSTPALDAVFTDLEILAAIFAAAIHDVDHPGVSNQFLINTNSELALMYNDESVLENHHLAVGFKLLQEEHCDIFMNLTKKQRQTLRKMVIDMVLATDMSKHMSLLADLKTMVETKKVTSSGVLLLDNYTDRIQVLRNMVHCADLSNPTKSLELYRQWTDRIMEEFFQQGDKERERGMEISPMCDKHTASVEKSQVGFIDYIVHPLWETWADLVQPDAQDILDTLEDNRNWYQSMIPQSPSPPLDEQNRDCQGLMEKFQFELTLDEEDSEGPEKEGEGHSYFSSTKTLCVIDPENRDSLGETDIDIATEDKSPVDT
# Method in brief: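 Live HEK293 cells with a modified cyclic nucleotide-gated (CNG) channel report intracellular cAMP via membrane-potential dye fluorescence (ex 535/em 590 nm). Endogenous PDE-IV was targeted. Compounds were tested at up to 22.9 uM final; RO 20-1724 100 uM served as control.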
# [16] = target: Dual specificity protein kinase CLK4 (Homo sapiens) (UniProt Q9HAZ1); assay: qHTS Assay for Inhibitors of CDC-like Kinase 4 (Kinase-Glo Assay) (AID 1770); details: recombinant Clk4, Kinase-Glo ATP depletion luminescence; series mostly up to 66.7 µM; further: on the % scale 0 is the no-effect control and ±100 the full control effect; nearly all actives have a fitted effect of over 65% in size
# Sequence of Dual specificity protein kinase CLK4 (Homo sapiens) (Q9HAZ1 whole entry, looked up): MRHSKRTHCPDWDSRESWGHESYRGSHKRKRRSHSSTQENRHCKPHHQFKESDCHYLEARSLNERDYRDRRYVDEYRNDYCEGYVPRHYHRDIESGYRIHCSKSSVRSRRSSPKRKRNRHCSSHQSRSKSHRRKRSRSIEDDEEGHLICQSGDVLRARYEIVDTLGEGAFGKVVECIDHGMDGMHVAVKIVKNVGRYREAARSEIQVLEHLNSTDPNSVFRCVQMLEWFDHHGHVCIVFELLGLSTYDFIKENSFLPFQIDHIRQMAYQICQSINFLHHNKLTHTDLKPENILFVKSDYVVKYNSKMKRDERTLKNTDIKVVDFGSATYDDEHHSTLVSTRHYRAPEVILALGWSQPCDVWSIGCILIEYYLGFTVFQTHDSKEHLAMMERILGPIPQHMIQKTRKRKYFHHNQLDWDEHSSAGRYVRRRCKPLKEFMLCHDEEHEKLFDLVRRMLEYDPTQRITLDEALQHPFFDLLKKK
# Method in brief: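 Luminescent ATP-depletion read-out (Kinase-Glo) after 4.5 h room-temperature reaction of Clk4 (25 nM final) with RS peptide (100 uM) and ATP (1 uM), pH 7.5 Tris buffer with MgCl2 and DTT.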
# [17] = target: Dual specificity protein kinase CLK4 (Homo sapiens) (UniProt Q9HAZ1); assay: qHTS Assay for Inhibitors of CDC-like Kinase 4 (ADP-Glo Assay) (AID 1771); details: recombinant CLK4, ADP-Glo luminescence; series mostly up to 80 µM; further: on the % scale 0 is the no-effect control and ±100 the full control effect; nearly all actives have a fitted effect of over 70% in size
# Method in brief: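 Kinase reaction: Clk4 at 25 nM, RS repeat peptide substrate at 100 uM, ATP at 1 uM, 1 hr, room temperature. Product ADP detected as luciferase signal via ADP-Glo.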
# [18] = target: Dual specificity protein kinase CLK4 (Homo sapiens) (UniProt Q9HAZ1); assay: qHTS Assay for Inhibitors of CDC-like Kinase 4 (ADP-FP Assay) (AID 1795); details: Transcreener ADP fluorescence polarization; series mostly up to 50 µM;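 further: recombinant human CLK4 phosphorylating RS repeat peptide at 1 µM ATP; on the % scale 0 is the no-effect control and ±100 the full control effect; nearly all actives have a fitted effect of over 60% in size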
# Method in brief: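 Kinase activity was measured as ADP production using Transcreener orange tracer (4 nM) and ADP antibody (1 ug/mL) fluorescence polarization, with ADP calculated from a calibration curve. The 1 h reaction contained 6.25 nM Clk4, 1 uM ATP and 100 uM RS peptide at pH 7.5 with Mg2+.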
# [19] = target: Ubiquitin carboxyl-terminal hydrolase 1 (Homo sapiens) (UniProt O94782); assay: Inhibitors of USP1/UAF1: Pilot qHTS (AID 504865); details: purified USP1/UAF1, Ub-rhodamine cleavage fluorescence; series mostly up to 54.9 µM;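 further: rhodamine fluorescence freed from ubiquitin-rhodamine substrate followed over time; top concentration of the series differs between compounds; on the % scale 0 is the no-effect control and ±100 the full control effect; nearly all actives have a fitted effect of over 35% in size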
# Method in brief: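 Deubiquitinase activity followed as kinetic rhodamine fluorescence release from 150 nM Ub-Rho. 1 nM USP1/UAF1 with compound, after 15 min room-temperature preincubation, in HEPES pH 7.8 buffer containing TCEP, EDTA, BSA and Tween-20.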
# [20] = target: Cytochrome P450 3A4 (Homo sapiens) (UniProt P08684); assay: qHTS Assay for Inhibitors and Substrates of Cytochrome P450 3A4 (AID 884); details: recombinant CYP3A4, Luciferin-PPXE luminescence; series mostly up to 57.1 µM; further: potency means the concentration at half of the fitted maximal effect; nearly all actives have a fitted effect of over 50% in size
# Method in brief: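 20 nM human CYP3A4 with 25 uM Luciferin-PPXE (at KM) in 200 mM KPO4, preincubated 10 min with compound; NADPH regeneration started a 60 min RT reaction. Luciferin detected by luminescence, normalized to 57 uM ketoconazole as full inhibition.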
# [21] = at 7.69 µM (top of the series) unless noted
# [22] = measured here: cell count channel max response
# [23] = measured here: lipid channel max response
smiles,measurement,setting,value
O=C(Nc1ccccc1)N1CCCC2(CCN(C(=O)c3cc(C(F)(F)F)cc(C(F)(F)F)c3)CC2)C1,Potency,[1],> 11.4 µM (inactive)
same,"activity change, negative = inhibition",[2],-28.2% (inactive)
same,Potency,[3],31.6 µM (active)
same,"activity change, negative = inhibition",[4]; [21],19.5% (inactive)
same,"activity, negative = inhibition",[5],-14.9% (inactive)
same,Potency,[6],> 46 µM (inactive)
same,outcome,[7],inactive
same,Potency,[8],inactive
same,"activity change, negative = inhibition",[9]; at 57.5 µM (top of the series),-0.939% (inactive)
same,max response,[9]; [22],16.6%
same,max response,[9]; [23],17.1%
same,Potency,[10],inactive
same,outcome,[11],inactive
same,outcome,[12],inactive
same,Potency,[13],44.1 µM (active)
N#CCCn1c(=O)c(-c2ccc(Cl)cc2)nc2cnc(Oc3ccccc3)nc21,Potency,[1],> 11.4 µM (inactive)
same,"activity change, negative = inhibition",[2],-26.3% (inactive)
same,Potency,[3],0.501 µM (active)
same,"activity change, negative = inhibition",[4]; [21],-9.95% (inactive)
same,"activity, negative = inhibition",[5],-6.74% (inactive)
same,Potency,[14],> 9.22 µM (inactive)
same,Potency,[6],> 46 µM (inactive)
same,outcome,[7],inactive
same,Potency,[15],inactive
same,"activity change, negative = inhibition",[9]; at 57.5 µM (top of the series),4.78% (inactive)
same,max response,[9]; [22],19.6%
same,max response,[9]; [23],24.2%
same,Potency,[16],inactive
same,Potency,[17],inactive
same,Potency,[18],inactive
same,Potency,[19],inactive
same,Potency,[10],inactive
O=C(c1cc(C(F)(F)F)cc(C(F)(F)F)c1)N1CCC2(CCCN(Cc3nccs3)C2)CC1,Potency,[1],> 11.4 µM (inactive)
same,"activity change, negative = inhibition",[2],-11.4% (inactive)
same,Potency,[3],inactive
same,"activity, negative = inhibition",[5],-17.2% (inactive)
same,outcome,[7],inactive
same,Potency,[15],inactive
same,Potency,[8],inactive
same,"activity change, negative = inhibition",[9]; at 57.5 µM (top of the series),-19.9% (inactive)
same,max response,[9]; [22],17.8%
same,max response,[9]; [23],-1.38%
same,Potency,[10],inactive
same,outcome,[11],inactive
same,outcome,[12],inactive
Oc1ccc(/C=C\c2cc(O)cc(O)c2)cc1,"activity change, negative = inhibition",[2],-2.07% [at 17.2 µM] (inactive)
same,"activity change, negative = inhibition",[4]; at 17.2 µM (top of the series),-19.4% (inactive)
same,"activity change, negative = inhibition",[4]; at 38 µM (top of the series),-5.74% (inactive)
same,"activity, negative = inhibition",[5],-21.4% [at 17.2 µM] (inactive)
same,Potency,[15],inactive
same,"activity change, negative = inhibition",[9]; at 25.7 µM (top of the series),2.61% (inactive)
same,max response,[9]; [22],-19.7%
same,max response,[9]; [23],-17.5%
same,Potency,[19],inactive
same,Potency,[10],inactive
same,outcome,[11],inactive
same,outcome,[12],inactive
same,Potency,[13],44.1 µM (active)
O=C(c1cnccn1)N1CCC[C@@]2(CCN(C(c3ccccc3)c3ccccc3)C2)C1,Potency,[1],> 11.4 µM (inactive)
same,"activity change, negative = inhibition",[2],0.193% (inactive)
same,Potency,[3],15.8 µM (active)
same,"activity change, negative = inhibition",[4]; [21],11.2% (inactive)
same,"activity, negative = inhibition",[5],16.5% (inactive)
same,Potency,[6],> 46 µM (inactive)
same,outcome,[7],inactive
same,Potency,[15],inactive
same,Potency,[8],inactive
same,"activity change, negative = inhibition",[9]; at 57.5 µM (top of the series),-1.1% (inactive)
same,max response,[9]; [22],3.2%
same,max response,[9]; [23],5.21%
same,Potency,[10],inactive
same,outcome,[11],inactive
same,outcome,[12],inactive
COCCn1c(=O)c(-c2cccs2)nc2cnc(N(C)C)nc21,Potency,[1],> 11.4 µM (inactive)
same,"activity change, negative = inhibition",[2],-5.67% (inactive)
same,Potency,[3],2 µM (active)
same,"activity change, negative = inhibition",[4]; [21],10.2% (inactive)
same,"activity, negative = inhibition",[5],-4.44% (inactive)
same,Potency,[14],> 9.22 µM (inactive)
same,Potency,[6],> 46 µM (inactive)
same,outcome,[7],inactive
same,Potency,[15],inactive
same,Potency,[20],7.94 µM (active)
same,Potency,[8],inactive
same,"activity change, negative = inhibition",[9]; at 57.5 µM (top of the series),3.99% (inactive)
same,max response,[9]; [22],26.2%
same,max response,[9]; [23],28.7%
same,Potency,[16],inactive
same,Potency,[17],inactive
same,Potency,[18],inactive
same,Potency,[10],inactive
same,Potency,[13],inactive
